Reference: PubChem BioAssay AID1851 (National Center for Advancing Translational Sciences (NCATS), 2009)
“And” between values parts separate entries of the source, which are not always exact repeats. Identical values can stand only once. Among all 16,000 compounds or so, about 5,800 (36%) were called active. Not shown: some 23% with an inconclusive outcome. Calls come from the whole dose curve; as a rule, active = well fitted curve in the direction sought with a large enough effect; inconclusive = small, poorly fitted or top-dose-only effect, or effect the other way; inactive = no such curve, though single readings can be large or run the other way. The list shows a part of the results.

What follows are molecules tested against Cytochrome P450 2C19 (Homo sapiens) (UniProt P33261) (assay: Cytochrome panel assay with activity outcomes). Details: recombinant CYP, pro-luciferin dealkylation, luminescence, p450-cyp2c19; series mostly up to 57.1 µM; activity, negative = inhibition: at the top concentration.
Sequence of Cytochrome P450 2C19 (Homo sapiens) (P33261 whole entry, looked up): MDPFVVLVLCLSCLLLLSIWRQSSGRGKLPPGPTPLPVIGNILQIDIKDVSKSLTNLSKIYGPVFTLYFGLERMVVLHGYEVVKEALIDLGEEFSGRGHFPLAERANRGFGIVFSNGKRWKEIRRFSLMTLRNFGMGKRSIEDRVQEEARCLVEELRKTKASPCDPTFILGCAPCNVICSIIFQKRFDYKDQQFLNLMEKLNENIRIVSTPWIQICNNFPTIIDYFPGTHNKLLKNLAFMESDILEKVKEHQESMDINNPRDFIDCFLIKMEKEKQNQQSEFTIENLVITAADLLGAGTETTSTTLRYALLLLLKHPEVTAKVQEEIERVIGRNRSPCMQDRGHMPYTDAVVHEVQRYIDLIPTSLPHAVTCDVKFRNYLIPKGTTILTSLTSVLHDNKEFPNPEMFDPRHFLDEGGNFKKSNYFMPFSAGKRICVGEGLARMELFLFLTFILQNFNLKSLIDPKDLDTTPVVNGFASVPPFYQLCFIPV
% is set by controls: 0 for no effect and ±100 for the full control effect.

AC50, active:
Cc1cccc(CNc2nc(-c3cccnc3)nc3ccccc23)c1 10 µM, O=C1CC(c2cccc(F)c2)SC(N(c2ccccc2)c2ccccc2)=N1 (configuration not stated) 5.01 µM, Cc1ccc(S(=O)(=O)c2cc3ccccc3oc2=Nc2ccc3c(c2)OCO3)cc1 4.47 µM, Fc1ccc(Nc2ncncc2-c2ccccc2C(F)(F)F)cc1 7.94 µM, CCC(C)NC(=O)C1CCCN(C(=O)NC2CCCCC2)C1 (configuration not stated) 14.1 µM, COc1ccc(CNc2ncncc2-c2ccccc2C(F)(F)F)c(OC)c1 1.58 µM, O=C(Nc1cc(Sc2ccccn2)cc([N+](=O)[O-])c1)c1ccc(Cl)cc1 3.16 µM, Cc1ccc(C(=O)C(OC(=O)COc2ccccc2C)c2ccccc2)cc1 (configuration not stated) 7.08 µM, O=C(CN1CCN(c2ccc(Cl)cc2)CC1)Nc1cccc(F)c1 5.01 µM, O=C(CCCNS(=O)(=O)c1cccc2nsnc12)NCCc1ccccc1 6.31 µM, Cc1ccc(COc2coc(CO)cc2=O)cc1 14.1 µM, Cc1ccccc1-c1cc(-c2ccccc2O)on1 4.47 µM, Fc1ccc(Cn2c(SCc3ccc(F)c(F)c3)nnc2C(F)(F)F)cc1 2.24 µM, C=CC[C@@H]1C=C[C@H](Oc2ccc(C)cc2)[C@H](COC(=O)NCc2cccc3ccccc23)O1 1.26 µM, Cc1cc(C=O)c(C)n1-c1ccc(NC2CCCC2)c([N+](=O)[O-])c1 6.31 µM, COc1ccc2c(Cc3c4ccccc4cc4ccccc34)cncc2c1O 2.51 µM, N#C/C(=C/N1CCOCC1)c1ccccc1 4.47 µM, CCN(CC)C(=O)c1cc2cc([N+](=O)[O-])ccc2s1 15.8 µM, CCOC(=O)Cc1csc(NC(=O)c2c(-c3c(Cl)cccc3Cl)noc2C)n1 3.55 µM, COC(=O)c1sccc1NC(=O)CSc1cc(Cl)ccc1Cl 2.82 µM, NCCCNCCCCNCCCN 7.94 µM, COC(=O)c1sc2ccccc2c1-n1cccc1C(=O)C(=O)Nc1ccc(Cl)cc1 5.01 µM, CC1(C)CC(=O)c2c(Cc3ccccc3)n[nH]c2C1 15.8 µM, COC(=O)c1ccc(NC(=O)c2cc3sccc3n2C)cc1 7.94 µM, O=C1CCCN1CC(CN1CCOCC1)Sc1nnnn1-c1ccccc1 (configuration not stated) 14.1 µM, CC(=O)N(/N=C1\Sc2ccccc2C1=O)c1ccccc1 3.16 µM, CN1CCN(NC(=O)CN2C(=O)/C(=C/c3c(Cl)cccc3Cl)SC2=S)CC1 4.47 µM, CCOC(=O)c1sc2nc3c(cc2c1N)COC(C)(CC)C3 (configuration not stated) 25.1 µM, OC(Cc1nc2ccccc2[nH]1)c1ccccc1Cl (configuration not stated) 8.91 µM, Cc1cc(C(=O)OCC(=O)NCCC(C)C)c2ccccc2n1 14.1 µM, COc1cccc(/C=N/n2c(=S)n(C)c3cc(C)c(C)cc32)c1OC 2.24 µM, Cc1nc(SCC(=O)c2ccc(Cl)s2)c2oc3ccccc3c2n1 0.178 µM, O=C(CCN1C(=O)C2C3C=CC(C3)C2C1=O)NCCN1CCCc2ccccc21 (configuration not stated) 28.2 µM, CN(C)c1ccc(N=Cc2nc(-c3ccccc3)oc2O)cc1 1.78 µM, Cc1cccc(N2CCN(C(=O)CCCn3c(=S)[nH]c4cc5c(cc4c3=O)OCO5)CC2)c1C 2.82 µM, CC(=O)c1cc(C#N)c(Oc2cccc(C(F)(F)F)c2)nc1C 11.2 µM, NCCSc1nc2ccccc2s1 1.58 µM, Cc1ccc2c(c1)N(CC(=O)NC1CCC(C)CC1)C(=O)CO2 (configuration not stated) 2.82 µM, COc1ccc(Nc2ncc(C(=O)N3CCN(c4ccc(F)cc4)CC3)c3ccccc23)cc1 2.24 µM, Cc1ccc(Sc2c([N+](=O)[O-])ncn2C)cc1 25.1 µM

AC50, inactive:
Cc1cc(NC(=O)C2C3C(=O)N(Cc4ccc(Cl)cc4)C(C(=O)NC(C)(C)C)C34C=CC2(C)O4)no1 (configuration not stated)

activity, negative = inhibition, inactive:
C[C@@](N)(Cc1ccc(O)c(O)c1)C(=O)O -4.51% [at 25.6 µM], CNc1ccnc(-c2ccccc2OC)n1 -16.3%, Cc1cccc(CNc2ccnc(-c3ccccc3CN(C)C)n2)c1 -33.5%, Cc1cnc(CNc2ccnc(-c3ccccc3C)n2)cn1 -27.8%, Cc1cnc(CNc2ccnc(-c3c(C)noc3C)n2)cn1 17.1%, CO[C@@H]1COC(=O)C/C=C\[C@H](C)COC(=O)[C@H](C)NC(=O)C/C=C\[C@H]1C -28.2% [at 11.4 µM], Cc1c(C)c(C)c(CC2(C)CSC2)c(CC2(C)CSC2)c1C 35.5% [at 11.4 µM], O=C(O)c1cc(-c2ccc3cc4c(cc3c2)OCO4)nc2ccccc12 35.1% [at 11.4 µM], CN1CCN(c2ncc3nc(-c4cc(F)cc(F)c4)c(=O)n(C4CC4)c3n2)CC1 0.372%, CO[C@H]1COC(=O)[C@@H](Cc2ccccc2)NC(=O)[C@@H](C)COC(=O)C/C=C\[C@@H]1C -5.86% [at 11.4 µM], Nc1ccc(S(=O)(=O)NC(=O)c2ccccc2)cc1 6.33% [at 25.6 µM], COc1ccc(NC(=O)N2CC[C@@]3(CCCN(C(=O)c4cc(C(F)(F)F)cc(C(F)(F)F)c4)C3)C2)cc1 -14.2%, COc1ccc(C(OCCN2CCC[C@@H](C(=O)O)C2)(c2ccc(OC)cc2)c2ccc(OC)cc2)cc1 -12.7%, CC(=O)Nc1ccc2c(c1)/C(=C/c1ccc([N+](C)(C)C)cc1)c1ccccc1-2 -19.5% [at 11.4 µM], COc1ccccc1CN1CCCC2(CCN(C(=O)c3csnn3)CC2)C1 10.3%, CC(C)CN1CCCC2(CCN(C(=O)c3cnccn3)CC2)C1 -12.2%, Cc1ccc(S(=O)(=O)N[C@H]2COC(=O)[C@@H](Cc3ccccc3)NC(=O)[C@@H](C)COC(=O)C/C=C\[C@@H]2C)cc1 32% [at 11.4 µM], Nc1nc(-c2cccnc2)cc(-c2cc(-c3cccnc3)nc(N)n2)n1 -16.6% [at 11.4 µM], CCNc1ncc2nc(-c3cc(F)cc(F)c3)c(=O)n(CCOC)c2n1 -41.4%, N[C@@H](Cc1ncccn1)C(=O)O 1.66% [at 11.4 µM], COCCNC(=O)COc1ccc(OCCNC[C@@H](O)COc2ccccc2)cc1 -29.3%, O=C1CSC2(CCN(CCCN3c4ccccc4Sc4ccc(Cl)cc43)CC2)N1 -35% [at 11.4 µM], CO[C@@H]1COC(=O)C/C=C\[C@H](C)[C@@H](NS(=O)(=O)c2ccc(C)cc2)COC(=O)C/C=C\[C@@H]1C -12.5% [at 11.4 µM] and -34.1% [at 11.4 µM], CC(C)NC(=O)N1CCC2(CC1)CCN(C(=O)c1ccncc1)CC2 29.5%, O=C(NCCCN1CCCCCC1)[C@@H](c1ccccc1)C1CCCCC1 -22.4%, CN=C(NC#N)Nc1ccc(C2=NNC(=O)C[C@@H]2C)cc1 -25.2%, O=[N+]([O-])c1ccc2ncccc2c1CCc1c([N+](=O)[O-])ccc2ncccc12 39.5% [at 11.4 µM], N#CC1(Nc2ccc(-c3ccc(NC4(C#N)CCCC4)cc3)cc2)CCCC1 4.93% [at 11.4 µM], Cc1cc(N2CCN(C)CC2)n2nc(-c3ccc(Cl)cc3)nc2n1 4.95% [at 11.4 µM], O=C(O)CCC(=O)c1ccc2sc3ccccc3c2c1 9.52% [at 11.4 µM], O=C(O)CNc1ccc(C(=O)O)cc1 21.5% [at 11.4 µM], C/C(CCN1CCCCc2nc(C)c(C)cc21)=N\O[C@@H](C)CN1CCCCc2nc(C)c(C)cc21 42.7% [at 11.4 µM], CCOCCCNC(=O)C1CCN(S(=O)(=O)N2CC(C)CC(C)C2)CC1 (configuration not stated) -22.9%, Cc1ccc(=O)n(-c2ccccc2)c1 -31.4%, O=C(/C=C\c1ccc(O)c(O)c1)O[C@@H]1C[C@](O)(C(=O)O)C[C@@H](O)[C@@H]1O 5.78% [at 25.6 µM], CCN1C(=O)[C@H]2[C@H]3[C@H](O)[C@H](O)C/C(=N/NC(=O)OCc4ccccc4)[C@@H]3CC[C@@H]2C1=O 36.5% [at 11.4 µM], COCC(=O)N1CCC2(CCCN(C(=O)Nc3ccccc3)C2)CC1 3.47%, Cc1ccc(O)c(C(=O)c2cc(C#N)c(=O)n(-c3c(C)n(C)n(-c4ccccc4)c3=O)c2)c1 -13.2%, N#Cc1cccc(-c2nc(N3CCNCC3)c3ccccc3n2)c1 -10%, COCc1nnc(NC(=O)CCN2C(=O)c3ccccc3C2=O)s1 -6.41%, CC(C)C12CC[C@@]3(CC[C@H]4[C@@](C)(CCC[C@]4(C)C(=O)O)[C@@H]3C1)[C@@H](CN)C2 8.51% [at 11.4 µM], CCN(CC)C(=O)N1CCN(C)CC1 -6.34% [at 25.6 µM], Nc1nc2c(c(=O)[nH]1)N[C@H](CCNc1ccc(C(=O)O)cc1)CN2 0.2% [at 11.4 µM], Clc1ccccc1C(Nc1cnccn1)Nc1cnccn1 12% [at 11.4 µM], NC(N)=N[C@@H]1C(O)[C@H](N=C(N)N)[C@@H](O)C(O)[C@H]1O (some centres not stated) 12.7% [at 11.4 µM], Cc1cc2c(nc1C)CCCCN2C[C@H](O)CN1CCCc2nc(-c3ccc(Br)cc3)ccc21 -10.8% [at 11.4 µM]
